Source: PubChem BioAssay (several laboratories)
APOBEC3G inh: APOBEC3G DNA deaminase inhibitors, primary screen, biochemical, fluorescence, single-stranded DNA substrate, uHTS; inhibition, % at 20 µM; recombinant A3G, ssDNA deamination FAM/TAMRA fluorescence; hit rate 0.28% among 330,000;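 active = inhibition of at least 40% at 20 µM, with no more than 30% in the related APOBEC3A deaminase screen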
Target sequence (Q9HC16 whole entry, looked up): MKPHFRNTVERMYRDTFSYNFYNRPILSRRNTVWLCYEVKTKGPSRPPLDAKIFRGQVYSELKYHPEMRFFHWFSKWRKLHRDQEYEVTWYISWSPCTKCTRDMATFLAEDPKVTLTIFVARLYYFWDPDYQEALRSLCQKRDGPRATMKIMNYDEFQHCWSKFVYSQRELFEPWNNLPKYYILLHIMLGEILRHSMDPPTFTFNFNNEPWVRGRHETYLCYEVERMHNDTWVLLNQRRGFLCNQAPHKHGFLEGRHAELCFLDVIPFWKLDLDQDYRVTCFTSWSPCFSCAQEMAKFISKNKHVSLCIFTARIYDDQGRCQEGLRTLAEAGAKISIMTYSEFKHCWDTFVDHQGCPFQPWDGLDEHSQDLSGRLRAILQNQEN
ALR H2O2 inh: inhibitors of human ALR sulfhydryl oxidase, primary screen, biochemical, H2O2 detection, HRP-luminol luminescence, single point | FAD-linked sulfhydryl oxidase ALR (Homo sapiens), P55789 | purified ALR, DTT oxidation | inhibition, % (no concentration beside the values) | hit rate 3.8% among 290,000 | AID 485317, 2010;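 active = mean replicate inhibition above about 79%, with every replicate also reaching it, limit read from the data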
Target sequence (P55789 whole entry, looked up): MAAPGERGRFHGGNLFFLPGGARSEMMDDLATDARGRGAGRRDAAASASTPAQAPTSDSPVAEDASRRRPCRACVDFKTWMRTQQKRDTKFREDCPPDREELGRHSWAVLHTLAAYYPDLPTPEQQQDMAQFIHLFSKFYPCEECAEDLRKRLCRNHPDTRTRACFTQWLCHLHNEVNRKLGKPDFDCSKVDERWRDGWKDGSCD
CendR NRP1 mod: modulators of CendR peptide binding to NRP-1, primary screen, biochemical, fluorescence polarization, uHTS. Neuropilin-1 (Homo sapiens), O14786. FAM-RPARPAR peptide binding to NRP-1. inhibition, % at 25 µM. hit rate 0.85% among 360,000. AID 602438, 2012;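 active = inhibition or corrected inhibition above about 18%, plus a signal ratio from 0.5 to 1.5, limit read from the data, passing the limit was not always enough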
APOBEC3A inh: APOBEC3A ssDNA deaminase inhibitors, primary screen, selectivity assay for APOBEC3G inhibitor project, biochemical, FAM/TAMRA oligo cleavage fluorescence; inhibition, % at 20 µM; recombinant A3A, FAM/TAMRA ssDNA deamination fluorescence; hit rate 0.41% among 330,000; AID 493011, 2011;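 active = at least 40% inhibition at 20 µM here, with at most 30% in a related deaminase screen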
Yeast superoxide: reduction of superoxide in aged yeast, primary screen, HTS; superoxide response (% of plate mean), % at 10 µM; S. cerevisiae aged cells, superoxide DHE fluorescence; active compounds read low; hit rate 0.18% among 330,000;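 active = superoxide response under a set limit, about three screen SD below normal, cut at about 65% in these data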;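 also: yeast aged for seven days with compound at 30 °C before DHE staining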
M18AAP inhibitor: PfM18AAP inhibitors, malaria aminopeptidase, primary screen, biochemical, QFRET, recombinant enzyme; inhibition, % at 7.35 µM; hit rate 1.2% among 290,000; H-Glu-NHMec fluorogenic cleavage; AID 1822, 2009; M18 aspartyl aminopeptidase (Plasmodium falciparum 3D7);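 active = inhibition above the campaign mean inhibition over all tested compounds plus 3 SD, cut at about 28% in these data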
CR mimetic CP: superoxide lowering in aged yeast cells, confirmation, cherry picked compounds | shares compounds with Yeast superoxide | S. cerevisiae aging, superoxide DHE fluorescence; active compounds read low | superoxide response (% of plate), % at 10 µM | hit rate 1% among 850 | AID 434994, 2010;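 active = superoxide signal below 65% of the plate average of sample wells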;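 also: cells aged with compound for 7 days at 30 degrees C before staining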
DHE counter: DHE quenching or ROS scavenging interference in aged yeast, artefact control for yeast caloric restriction mimetic project, S. cerevisiae BY4741, flow cytometry; shares compounds with Yeast superoxide; AID 435000, 2010; fluorescence response, % at 10 µM; DHE fluorescence; active compounds read low; 850 tested, under 10 active;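 active = fluorescence response below 15%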;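 also: lower means stronger quenching of DHE signal or ROS scavenging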
Of the large screens only hits and unclear results are named; the others gave an inactive call (follow-up assays come after a bar, where shown). This is a sample that favours compounds with a hit; in the whole collection about 5.2% have one here.

CCc1nnc(NC(=O)CSc2ccc(-c3nc4ccccc4[nH]3)cn2)s1	none
CC(=O)n1cc([C@@H]2C=C(C(=O)Nc3ccccc3)O[C@H](OCCCCO)C2)c2ccccc21	none
COc1cccc(NC(=O)CSc2nnc(-c3cccc(OC(C)C)c3)n2N)c1	none (no result: ALR H2O2 inh) | CR mimetic CP inactive | DHE counter inactive
CC(C)(C)N(NC(=O)Nc1ccc(F)cc1)C(=O)c1ccccc1	none
CC(C)OC(=O)CSc1nnc(-c2ccc(Cl)cc2Cl)o1	none | CR mimetic CP inactive | DHE counter inactive
Cc1nc2ccccc2c(=O)n1/N=C/c1cc(Br)ccc1O	Yeast superoxide 64.0 | CR mimetic CP inactive | DHE counter inactive
COC(=O)CCC(=O)N1CCc2cc(S(=O)(=O)N3CCc4ccccc43)ccc21	none
Cc1cc(NC(=O)CSCC(=O)N(C)Cc2ccc(Cl)cc2Cl)no1	none (no result: M18AAP inhibitor)
O=C(Cn1cnc2ccccc21)N/N=C/c1ccccn1	ALR H2O2 inh 99, Yeast superoxide 21 | CR mimetic CP inactive | DHE counter inactive
O=C(Nc1ccc2nc3ccccc3nc2c1)c1ccccc1	Yeast superoxide 47 (no result: APOBEC3G inh, APOBEC3A inh) | CR mimetic CP 59 | DHE counter inactive
O=C(NC1CC1)C1CC(=O)N(c2ccccc2)C1 (stereo not given)	none (no result: ALR H2O2 inh)
CCOC(=O)C1CCN(C(=O)COc2ccc(C(=O)c3ccccc3)cc2)CC1	Yeast superoxide 63.5 (no result: M18AAP inhibitor) | CR mimetic CP inactive | DHE counter inactive
Cc1ccc(-c2nnc(Nc3ccccc3)c3ccccc23)cc1S(=O)(=O)NCC1CCCO1 (stereo not given)	none | CR mimetic CP inactive | DHE counter inactive
CN1CC(c2ccc(Cl)c(Cl)c2)[C@@]2(COc3ccccc3C2=O)[C@@]12C(=O)Nc1ccccc12 (stereo not given in full)	none
N=c1oc2cc(O)ccc2cc1C(=O)Nc1ccc(Cl)cc1	Yeast superoxide 50 | CR mimetic CP inactive | DHE counter inactive
CC(C)(C)c1ccc(NS(=O)(=O)c2ccc(N)cc2)cc1	none | CR mimetic CP inactive | DHE counter inactive
CSc1ncc(Cl)c(C(=O)Nc2ccccc2Cl)n1	none (no result: ALR H2O2 inh) | CR mimetic CP inactive | DHE counter inactive
O=C(/C=C/c1ccccc1)Nc1cccnc1	none
CC(C)CC1Nc2ncnc(N3CCN(c4ccccn4)CC3)c2N(Cc2ccc(Br)cc2)C1=O (stereo not given)	none (no result: M18AAP inhibitor)
CCCOC(=O)CSc1nnc(-c2cc(OC)c(OC)c(OC)c2)o1	none | CR mimetic CP inactive | DHE counter inactive
Cc1cc(OCC(=O)N(C)C2CCCCC2)cc(C)c1Cl	Yeast superoxide 56 (no result: ALR H2O2 inh) | CR mimetic CP inactive | DHE counter inactive
CC1=CC(C)C(C(=O)O)C(C(=O)O)C1 (stereo not given)	none
CN(NC1OC(=O)c2ccccc21)c1ccc(C(F)(F)F)cc1[N+](=O)[O-] (stereo not given)	none
O=C(Nc1ccc(F)c(F)c1)c1ccc(F)c(S(=O)(=O)N2CCOCC2)c1	Yeast superoxide 56.0 (no result: CendR NRP1 mod) | CR mimetic CP inactive | DHE counter inactive
O=C(/C=C/c1ccccc1[N+](=O)[O-])NCc1ccccc1Cl	Yeast superoxide 64.2 | CR mimetic CP inactive | DHE counter inactive
CCC1CCCCN1CCCNC(=O)C1CCN(c2nnc(-n3cccc3)s2)CC1 (stereo not given)	none
Cc1cccc(NC(=O)c2cc(C)nc3ccccc23)c1	Yeast superoxide 56 | CR mimetic CP inactive | DHE counter inactive
Cn1c(=O)c(C(=O)NNC(=O)c2ccccc2F)c(O)c2ccccc21	Yeast superoxide 64 (no result: ALR H2O2 inh) | CR mimetic CP inactive | DHE counter inactive
CCOc1ccc(NC(=O)CCn2nc(C)c(S(=O)(=O)N3CCCCC3)c2C)cc1	Yeast superoxide 58 | CR mimetic CP inactive | DHE counter inactive
CCN1CCCc2cc(CN(CCN3CCOCC3)C(=S)Nc3ccccc3C)ccc21	ALR H2O2 inh 99, Yeast superoxide 61 | CR mimetic CP inactive | DHE counter inactive
CNC(=O)c1c(NC(=O)c2ccc(S(=O)(=O)N(C)c3ccccc3)cc2)sc2c1CCN(C(C)C)C2	Yeast superoxide 54 (no result: CendR NRP1 mod) | CR mimetic CP inactive | DHE counter inactive
CC(C)(C)n1nc(-c2ccc(F)cc2)c2c(N)ncnc21	CendR NRP1 mod 67, Yeast superoxide 32 | CR mimetic CP inactive | DHE counter inactive
O=S(=O)(c1ccc(Cl)s1)N1CCC(Cc2ccccc2)CC1	ALR H2O2 inh 97, Yeast superoxide 62 | CR mimetic CP inactive | DHE counter inactive
COCCOC(=O)C1=C(C)N=C2SCCC(=O)N2C1c1cccs1 (stereo not given)	none
CNC(=O)c1ccc(Nc2nnc(-c3ccc(C)c(S(=O)(=O)NCC4CCCO4)c3)c3ccccc23)cc1 (stereo not given)	none | CR mimetic CP inactive | DHE counter inactive
CCN(CC)c1ccc(NC(=O)c2ccccc2Br)cc1S(=O)(=O)Nc1ccccc1OC	none (no result: ALR H2O2 inh)
CCOC(=O)C1(CCc2ccccc2)CCN(Cc2ccccn2)CC1	none
CCCCCCNC(=O)OC12CN(C(=O)OC(C)C)N(C(=O)OC(C)C)CC1(O)CN(S(=O)(=O)c1ccc(C)cc1)C2 (stereo not given)	none (no result: APOBEC3G inh, ALR H2O2 inh, APOBEC3A inh, Yeast superoxide, M18AAP inhibitor)
CCOC(=O)C1CCN(c2ncnc3c2nnn3Cc2ccccc2Cl)CC1	none
O=[N+]([O-])c1ccc(NN=Cc2cccc([N+](=O)[O-])c2)cc1	none (no result: APOBEC3G inh, ALR H2O2 inh, APOBEC3A inh, Yeast superoxide, M18AAP inhibitor)
CC(=O)Oc1ccc(Nc2ccccc2)cc1	ALR H2O2 inh 99, Yeast superoxide 50 | CR mimetic CP inactive | DHE counter inactive
Cc1c(C(=O)O)oc2ccc(S(=O)(=O)NC3CCCCCCC3)cc12	Yeast superoxide 63 | CR mimetic CP inactive | DHE counter inactive
Nc1ccc(S(=O)(=O)Nc2ccc(S(N)(=O)=O)cc2)cc1	none | CR mimetic CP inactive | DHE counter inactive
CCOc1ncccc1C(=O)N1CCN(c2cccc(C)c2C)CC1	none (no result: APOBEC3G inh, ALR H2O2 inh, APOBEC3A inh, Yeast superoxide) | CR mimetic CP inactive | DHE counter inactive
O=S(=O)(NCCn1ccc2ccccc21)c1ccccc1	Yeast superoxide 65 (no result: ALR H2O2 inh) | CR mimetic CP inactive | DHE counter inactive
Cc1ccc(/C=N/NC(=O)c2nnn(-c3nonc3N)c2-c2ccccc2)o1	none
O=C(NCc1ccco1)c1nn(-c2ccccc2)c(=O)c2ccccc12	Yeast superoxide 62.5 | CR mimetic CP inactive | DHE counter inactive
O=C(c1ccccc1F)N1CCN(c2ccc([N+](=O)[O-])c(N3CCOCC3)c2)CC1	none
O=C(CSc1nc(C2CC2)nc2sc3c(c12)CCCC3)NCc1ccco1	none
O=[N+]([O-])c1ccccc1/C=N/NC1=NCCCCC1	none
